Laboratory results: PubChem BioAssay AID624297 (National Center for Advancing Translational Sciences (NCATS), 2012)
Hit rate of the full screen: of about 340,000 compounds, about 6,200 (1.8%) were called active. About 10% were inconclusive and are not listed. Calls come from the whole dose curve; as a rule, active = well fitted activation curve with a large enough effect; inconclusive = small, poorly fitted or top-dose-only effect; inactive = no such curve, though single readings can be large or run the other way. The sample as a whole holds a higher share of actives than the screen did.

Assay: A quantitative high throughput screen for small molecules that induce DNA re-replication in SW480 colon adenocarcinoma cells. For re-replication activation: % of control where 0% means no effect. Note: nearly all actives have a fitted effect of over 55% in size.
Conditions: Hoechst DNA content imaging, 48 h; series mostly up to 46.1 µM; re-replication activation: at the top concentration
How it was run: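 Cells (250 per well) received 23 nL compound or DMSO by pin tool and were kept 48 hr at 37 C, 5% CO2. Nuclei were then stained with Hoechst for 40 min and scanned for DNA content.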
Potency is the fitted concentration of half-maximal effect.

re-replication activation, inactive:
Cc1ccc(SCC(=O)N2CCN(c3ccc(F)cc3)CC2)cc1 2.77% [at 1.84 µM]
Cc1ccc(Nc2c(O)nc[nH]c2=O)cc1C -13.6%
O=[N+]([O-])c1ccccc1/C=C/CN1CCCC(CO)C1 (stereo not given) -0.185%
COCC(C)n1c(SCC(=O)NC2CCCCC2C)nc2ccccc2c1=O (stereo not given) 3.05%
CC(C)(C)OC(=O)C[C@@H]1C/C=C\C[C@@H](CC(=O)N(CCO)Cc2ccccc2)C(=O)N[C@H](Cc2ccccc2)COC1=O -1.83%
CCCN(C(=O)COC(=O)CNS(=O)(=O)c1ccc(NC(C)=O)cc1)C1CCS(=O)(=O)C1 (stereo not given) 4.31%
C#CCOCCOCCOCCNc1nc(N2CCN(C(=O)Cn3cc(CCO)nn3)CC2)nc(N2CCN(C(=O)Cn3cc(CCCN=C(N)N)nn3)CC2)n1 -27.1%
COc1cc(NC(=O)COC(=O)c2ccc([N+](=O)[O-])s2)cc(OC)c1OC -3.57%
Cc1c(C(=O)Nc2ccccn2)oc2ccc(Br)cc12 -1.8%
COc1ccc(C(=O)N2CC3(C)CC2CC(C)(C)C3)cc1OC (stereo not given) 27.6%
CCN(CC)C(=O)[C@H]1C[C@H](CC(=O)NCC23CC4CC(CC(C4)C2)C3)C(=O)N2CCc3c([nH]c4cc(CCC(=O)N(C)C)ccc34)[C@]12C 25.4% [at 9.22 µM]
CCOC(=O)[C@@H]1[C@H]2COc3ccc(Br)cc3[C@H]2N2C(=O)N(c3ccc(C)cc3)C(=O)[C@@]12C -2.23%
COc1ccc(-c2nc3cnccn3c2NC(C)(C)CC(C)(C)C)cc1O 4.42%
CC[C@]12c3[nH]c4ccc(Cl)cc4c3CCN1C(=O)[C@@H](CC(=O)NCCN1CCOCC1)C[C@@H]2C(=O)N1CCN(C(=O)C2CC2)CC1 -1.66%
Cc1noc(C)c1S(=O)(=O)N(C)C[C@H]1Oc2ccc(NC(=O)C3CC3)cc2C(=O)N([C@H](C)CO)C[C@@H]1C -7.8%
Cc1ccsc1C(=O)N/N=C/c1ccc([N+](=O)[O-])cc1 -5%
O=C(Nc1cccc(-c2cscn2)c1)C1CCN(Cc2ccsc2)CC1 -1.44%
CCN(C(=O)CSc1cccc[n+]1[O-])c1ccccc1 -4.57%
Cc1ccc(-c2ccnc3[nH]n(-c4ccccc4)c(=O)c23)cc1 -3.91%
Cc1nc(N2CCOCC2)nc2c1CCCC2 -2.45%
CC(C)Cn1cnc2c(SCc3ccc(Cl)cc3)nc(N)nc21 -9.4%
COC(=O)Cc1c(O)ccn(Cc2cccc(C(F)(F)F)c2)c1=O 0.872%
O=C(Nc1ccc2ccccc2c1[N+](=O)[O-])c1ccccc1 -2.97%
Cc1ccc(-n2c(=O)c(C#N)cc3c(=O)n4ccccc4nc32)cc1C 12.5%
COc1ccc(CNC(=O)COC(=O)C2=Cc3ccccc3OC2)cc1 2%
Cc1ccn(CCC(=O)N2c3ccccc3CC2C)n1 (stereo not given) 3.35%
CCOc1ccc2nc(NCCNC(=O)C(C)(C)C)c(C)cc2c1 0.258%
Nc1cc(=O)n(Cc2ccccc2)c(=O)n1Cc1ccccc1 0.57%
COc1ccc(/C=C2\N=C3CCCN3C2=O)cc1 -18.8%
N#Cc1nc(-c2cccc3ccccc23)oc1N 0.402%
COc1ccccc1C(=O)OCC(=O)Nc1cccc(S(=O)(=O)NC2=NCCCCC2)c1 -8.34%
Cc1cc(C)nc(N/N=C/c2ccc([N+](=O)[O-])o2)n1 6.52%
COc1cccc(NC(=O)CN(C)CC(=O)c2c(N)n(Cc3ccccc3)c(=O)n(C)c2=O)c1 -17.4%
Cc1ccc(C(=O)NNC(=O)c2ccc3c(c2)OCCO3)cc1 -4.97%
COc1ccc(OCc2cn3c(C)cc(C)nc3n2)cc1 -0.0448%
Cc1noc(C)c1C(=O)NCCc1ccc(S(N)(=O)=O)cc1 -15.5%
O=C(c1ccc(Cl)c(S(=O)(=O)N2CCCCCC2)c1)N1CCN(c2ccc(O)cc2)CC1 -4.95%
COc1ccc(C(CNC(=O)c2cc(S(=O)(=O)Nc3cccc(C)c3)ccc2C)N2CCCC2)cc1 (stereo not given) 12.7%
CCCn1c(=NC(C)=O)c(C(=O)OCC)cc2c(=O)n3ccccc3nc21 -5.85%
Cc1ccc(C(=O)COc2cccc(NC(=O)c3ccco3)c2)cc1 -1.13%
CCOC(=O)c1c(S(=O)(=O)Nc2ccc(CN3CCC(C)CC3)cc2)c(C)n(C)c1C 1.49%
COc1ccccc1CCNC(=O)C(=O)NCCC1CCCCN1S(=O)(=O)c1cccs1 (stereo not given) -550%
N#Cc1c(-c2ccccc2)cc(-c2ccccc2)nc1SCC(=O)O -1.38%
CC(C)(O)c1ccccc1CC[C@H](SCC1(CC(=O)O)CC1)c1cccc(/C=C/c2ccc3ccc(Cl)cc3n2)c1 2.31%
COc1cc(C(=O)OCc2cc(=O)n3ccsc3n2)ccc1OC(C)C -0.423%
COc1ccc(C)cc1S(=O)(=O)N(CC(=O)Nc1cccc([N+](=O)[O-])c1)c1ccc(C)cc1 -5.43%
O=C(Nc1ccc(O)cc1)c1ccccc1O -4.02%
COc1ccc(CCOC2OC(CO)C(OC(=O)/C=C/c3ccc(O)c(OC)c3)C(O[C@H]3O[C@@H](C)[C@H](O)[C@@H](O)[C@H]3O)C2O)cc1O (stereo not given in full) -2.6%
CCNC(=O)CSc1nc(-c2ccccc2)cs1 2.29%
Cc1ccc(S(=O)(=O)Nc2nc(C)cc(N/N=C/c3ccc(O)cc3)n2)cc1 -6.5%
Cc1ccc(OCCCn2c(=O)oc3ccccc32)cc1 -16.6%
C[C@@H]1CN([C@@H](C)CO)C(=O)c2cc(NC(=O)C3CC3)ccc2O[C@H]1CN(C)C -5.73%
Nc1c(C(=O)NCc2ccccc2)sc2nc3c(cc12)C(=O)CCC3 10%
O=C(CN1CCN(c2ccccc2O)CC1)NC(=O)NCc1ccccc1 14.8%
O=C(O)c1cccc(N2C(=O)Nc3ccccc3N2O)c1 -10.1%
O=C(NCC1CCCO1)c1cc2c([nH]c3ccccc32)c(-c2ccc(F)cc2)n1 (stereo not given) 4.34%
CCC(C)C1(C2CCCC2)NC(=O)NC1=O (stereo not given) -5.75%
CC(=O)Oc1ccccc1C1=NN(C(C)=O)C(c2ccccc2)C1 (stereo not given) -16.4%
CCOC(=O)c1c(C)c(C(=O)NCCc2ccc(S(N)(=O)=O)cc2)c(C)n1CC -3.88%
COc1ccccc1NC(=O)C1CCCN1S(=O)(=O)c1ccc(Cl)cc1 (stereo not given) 12%
NC(=O)c1ccccc1N(Cc1ccccc1)S(=O)(=O)c1ccccc1 0.226%
O=[N+]([O-])c1ccccc1/C=C/CN1CCC(O)CC1 4.87%
O=C(Nc1ccc(C2CC2(Cl)Cl)cc1)c1cccc([N+](=O)[O-])c1 (stereo not given) 13%
COc1ccc(/C=C2\CCc3ccccc3C2=O)c(OC)c1OC 3.39%
Cc1ccc(C)c(S(=O)(=O)N(C)c2ccc(OC(=O)C3CCN(C(=O)c4ccc(F)cc4)CC3)cc2)c1 -1.93%
OCC(O)C1OCOC(C(O)CO)C1O (stereo not given) 0.851%
Clc1ccc(CN2CCN(/N=C/c3cccnc3)CC2)cc1 -3.04%
Cc1cc(C)nc(Nc2cc([N+](=O)[O-])ccc2C)n1 -0.192%
Cn1c(CC(=O)NNC(=O)c2ccccc2F)nc2ccccc21 9.79%
Cc1ccc(S(=O)(=O)N2CCN(C(=O)CN3C(=O)NC(C)(c4ccc(Cl)cc4)C3=O)CC2)c(C)c1 (stereo not given) 9.81%
O=C1c2ccccc2C(=O)N1Cc1cc(-c2ccccc2Cl)no1 -7.3%
O=C1c2ccccc2C(=O)C1C(=O)C1CC1 19.8%
Nn1c(SCC(=O)NC2CCCc3ccccc32)nnc1C1CC1 (stereo not given) -5.75%
CCOC(=O)C1=C(c2ccccc2)NC(=S)NC1c1ccc(Cl)cc1 (stereo not given) -90.1%
COC(=O)C1CCN(C(=O)COC(=O)c2cc(S(=O)(=O)N3CCOCC3)ccc2C)CC1 -0.243%
O=S(=O)(NCc1ccc(Cl)cc1Cl)c1cccs1 0.858%
COC(=O)C1CC2=C(CC(C)(C)CC2=O)N(c2ccccc2)C1=O (stereo not given) -17.5%
Cc1cccn2c(=O)c3cc(C(=O)NC4CCCCC4)sc3nc12 -5.17%
COc1ccc(C(=O)Nc2ccc(C3(C#N)CCCC3)cc2)cc1OC 10.6%
CC1(C)CC(=O)C(CC(=O)N2CCC(Cc3ccccc3)CC2)C(=O)C1 -0.753%
COc1cc(/C=C(\C#N)c2nc3ccccc3[nH]2)ccc1O -6.88%
C=CCn1c(SCC(=O)c2c(N)n(C)c(=O)n(C)c2=O)nc2sc(CC)cc2c1=O -1.6%

Potency, active:
COc1ccccc1N1CCN(CC(=O)NC(=O)NCc2ccco2)CC1 5.8 µM
O=C(CCl)Nc1ccc(Sc2ccc(NC(=O)CCl)cc2)cc1 4.61 µM
Cc1cc(C)nc(N/N=C/c2c(CO)cnc(C)c2O)n1 11.6 µM
CC1(C)CC(=O)C(C2c3ccccc3S(=O)(=O)c3ccccc32)C(=O)C1 4.11 µM
CCN(CC)C(=O)c1sc2nc(-c3ccccc3)ccc2c1N 20.6 µM
Cc1nnc(OCC(=O)NCCC2=CCCCC2)c2ccccc12 16.4 µM
Cc1ccn(CC(=O)N2N=C(C(F)F)CC2(O)C(F)F)n1 (stereo not given) 0.517 µM
Cc1ccc(CCC(=O)Nc2ncc(Cc3cc(Cl)ccc3Cl)s2)o1 1.64 µM
O=C(CC1Nc2ccccc2NC1=O)Nc1ccccc1 (stereo not given) 12.6 µM
COc1ccc(/C=N/NC(=O)C(C)N(c2ccc(OC)cc2)S(C)(=O)=O)cc1 (stereo not given) 18.4 µM
N#Cc1c(-c2ccc(F)cc2)cc(C2CC2)nc1SCC(=O)c1cccs1 11.6 µM
CN(C)CCCn1c(N)c(C#N)c2nc(C#N)c(C#N)nc21 16.4 µM
CC(=O)Nc1ccc(NC(=O)c2sc3nc4c(c(-c5ccc(C)cc5)c3c2N)CCC4)cc1 20.6 µM
O=C(NCc1ccc2c(c1)OCO2)c1cc([N+](=O)[O-])ccc1N1CCOCC1 7.31 µM
COc1ccc(-c2cc(C(F)(F)F)nc(S(C)(=O)=O)n2)cc1OC 4.11 µM
CCOc1cccc(-n2nnnc2-c2ccc(OC)cc2)c1 13 µM
CCN(CC)S(=O)(=O)c1ccc(N2CCCC2)c(NC(=O)c2ccc([N+](=O)[O-])o2)c1 13 µM
COc1ccccc1N(CC(=O)N/N=C(\C)c1ccccc1O)S(=O)(=O)c1ccc(C)cc1 4.11 µM
